# Assay outcomes deposited in PubChem BioAssay by National Center for Advancing Translational Sciences (NCATS).
# SNCA expr inhib: reduces expression of the alpha-synuclein gene; Potency, µM (highest dose often 57.2 µM), without a hit: at the highest dose activity change, negative = inhibition, most hits filed as inhibitors; 140,000 compounds, 0.17% hits; HEK-293 SNCA-luciferase knock-in, luminescence, 24 h;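 also: plate controls were DMSO cells for no effect and cell-free wells for full effect; nearly all actives have a fitted effect of over 45% in size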
# Luciferase inh: inhibitors of firefly (Photinus pyralis) luciferase; P08659; Potency, µM (doses to about 115 µM), most hits filed as inhibitors; 76,000 compounds, 2.5% hits; purified P. pyralis luciferase, luminescence, biochemical; also: nearly all actives have a fitted effect of over 65% in size
#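 Purified P. pyralis luciferase (10nM final) in 50mM Tris acetate pH 7.5, 10mM Mg acetate, 0.01% Tween-20, 0.05% BSA with 10uM D-luciferin and 10uM ATP. Compounds titrated qHTS. Luminescence imaged on CCD.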
# HEK293 viab: reduces viability of HEK-293 SNCA reporter cells. HEK-293-SNCA-luc viability, GF-AFC fluorescence, 24 h. Potency, µM (titrated, usually from 57.1 µM), for inactives: at the top dose activity change, negative = cytotoxicity, usual class: cytotoxic. 150,000 compounds, 0.12% hits;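 also: 0% = DMSO-treated cells and -100% = medium-only wells without cells; nearly all actives have a fitted effect of over 30% in size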
#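 HEK-293-SNCA-luc cells (1500/well) plated 24 h, then exposed 24 h to a dilution series; GF-AFC added 30 min at 37C, fluorescence 405/540 nm; normalised to medium-only and DMSO wells, Hill fit.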
# HEK cytotox: HEK 293 cell cytotoxicity; HEK 293 viability, ATP luminescence (CellTiter-Glo), 48-72 h; Potency, µM (series often up to 115 µM), without a hit: top-dose activity change, negative = cytotoxicity, actives largely listed as inhibitors; 94,000 compounds, 6.6% hits; AID 1345083; also: nearly all actives have a fitted effect of over 60% in size
#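 HEK 293 seeded at 250 cells/well receive compound via pintool. After 48 or 72 hr at 37 degree Celsius, 5% CO2 and 95% humidity, CellTiter-Glo is dispensed and luminescence read following 10 min at room temperature.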
# NIH3T3 tox: NIH 3T3 cell cytotoxicity. NIH 3T3 viability, CellTiter-Glo ATP luminescence, 48-72 h. AID 1345082. Potency, µM (titrated, usually from 96.7 µM), without a hit: at the top dose activity change, negative = cytotoxicity, actives largely listed as inhibitors. 94,000 compounds, 4.3% hits; also: nearly all actives have a fitted effect of over 55% in size
#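 Mouse fibroblast NIH 3T3 cells, 400 per well, received compound via pintool and were incubated for 48 or 72 hr prior to CellTiter-Glo ATP luminescence measurement.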
# NPR1 antag: antagonists of human natriuretic peptide receptor Npr1; Potency, µM (doses to about 46.3 µM), without a hit: top-dose activity change, negative = inhibition, most hits filed as inhibitors; P16066; 76,000 compounds, 1.6% hits; HEK293 hNpr1 GloSensor cGMP, ANP-stimulated luminescence; calls by dose curve; also: nearly all actives have a fitted effect of over 60% in size
# Target sequence (P16066 whole entry, looked up): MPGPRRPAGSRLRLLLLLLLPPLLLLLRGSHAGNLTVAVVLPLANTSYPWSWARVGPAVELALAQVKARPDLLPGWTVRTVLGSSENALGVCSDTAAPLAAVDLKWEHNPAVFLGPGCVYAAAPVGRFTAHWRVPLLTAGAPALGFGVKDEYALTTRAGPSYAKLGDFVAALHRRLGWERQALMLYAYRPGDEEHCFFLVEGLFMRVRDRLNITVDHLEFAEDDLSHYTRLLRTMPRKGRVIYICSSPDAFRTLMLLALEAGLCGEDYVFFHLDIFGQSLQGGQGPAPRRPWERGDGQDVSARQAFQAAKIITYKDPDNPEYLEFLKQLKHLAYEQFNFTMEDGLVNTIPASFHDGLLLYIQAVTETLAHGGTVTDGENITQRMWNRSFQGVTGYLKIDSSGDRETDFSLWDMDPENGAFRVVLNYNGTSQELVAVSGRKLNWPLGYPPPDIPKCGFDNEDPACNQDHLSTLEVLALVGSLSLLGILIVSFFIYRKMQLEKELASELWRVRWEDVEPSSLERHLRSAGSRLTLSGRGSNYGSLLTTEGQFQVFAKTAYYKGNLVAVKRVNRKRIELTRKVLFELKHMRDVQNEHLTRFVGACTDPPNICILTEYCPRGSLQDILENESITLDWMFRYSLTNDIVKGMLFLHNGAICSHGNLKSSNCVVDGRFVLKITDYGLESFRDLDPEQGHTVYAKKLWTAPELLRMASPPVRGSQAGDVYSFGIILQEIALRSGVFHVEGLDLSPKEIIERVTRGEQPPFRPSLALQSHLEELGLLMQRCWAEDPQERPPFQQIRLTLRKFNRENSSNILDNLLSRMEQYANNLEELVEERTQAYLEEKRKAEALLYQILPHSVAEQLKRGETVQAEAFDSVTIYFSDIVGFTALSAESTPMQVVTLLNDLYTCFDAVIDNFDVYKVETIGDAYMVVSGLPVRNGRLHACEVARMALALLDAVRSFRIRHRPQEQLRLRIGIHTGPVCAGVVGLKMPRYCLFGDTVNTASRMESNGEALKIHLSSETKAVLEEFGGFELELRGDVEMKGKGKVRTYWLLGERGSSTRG
#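 Compound pre-incubated 30 min at room temperature on GloSensor-loaded HEK293 cells stably carrying hNpr1 and the pGS-40F cGMP biosensor. Stimulation uses hNppA at 0.1 nM final; luminescence is taken at baseline and 20 min post-agonist.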
# An asterisk follows results filed as active; i = inactive; ? = inconclusive; · = no result shown; [ ] = remark or other dose. The list is not random: actives were taken first. Their share in the collection is about 7.2%. Unless noted, calls follow the shape of the dose curve; as a rule, active = well fitted curve in the direction sought with a large enough effect; inconclusive = small, poorly fitted or top-dose-only effect, or another doubt; inactive = no such curve, though single readings can be large; an effect the other way counts as inactive or inconclusive. Unless noted, % is scaled to controls: 0 for no effect and ±100 for the full control effect; potency is read from the fitted curve at half-maximal effect.
SMILES,SNCA expr inhib,Luciferase inh,HEK293 viab,HEK cytotox,NIH3T3 tox,NPR1 antag
Cc1ccc(C2c3cc(OCc4nc(C(=O)NCC(C)C)co4)ccc3CCN2C(=O)C2CC2)cc1 (stereo unspecified),-25%,i,-14%,40µM*,?,-1%
O=C(N[C@H]1CO[C@H]2[C@@H]1OC[C@@H]2Nc1nccc(-c2cccs2)n1)c1ccc(C(F)(F)F)cc1,?,i,-3%,?,?,-13%
Cc1ccc2nc(CO[C@H]3CN(Cc4ccc(F)c(F)c4)C[C@H]3F)[nH]c2c1,2%[87.6 µM],i,-11%[87.6 µM],?,?,-27%[70.6 µM]
Cc1noc(C)c1-c1cc2c(c(-c3cccc(S(C)(=O)=O)c3)c1)C(=O)N(C)C2,84%[87.6 µM],i,-7%[87.6 µM],-23%[172 µM],?,7%[70.6 µM]
O=[S+]1([O-])NCC2(CCCN(Cc3ccc(OC(F)(F)F)cc3)C2)Nc2ccccc21 (stereo unspecified),?,i,-10%,?,45µM*,-25%
CSc1ncc(C(=O)N2CCC(c3nccn3CCN(C)C)CC2)cn1,-4%,i,0%,-4%,-11%,5%
COc1ccccc1OC(C)C(=O)Nc1cccc(-c2nc3ccccc3o2)c1 (stereo unspecified),35%,·,?,·,·,·
CC1(Cc2ccc3c(c2)OCO3)CCCN(CC(=O)NCc2ccco2)C1 (stereo unspecified),-18%,i,6%,45µM*,-25%,?
CC(=O)Nc1ccc(S(=O)(=O)N[C@H]2CO[C@H]3[C@@H]2OC[C@@H]3Nc2nccc(-c3cccs3)n2)cc1,-18%,i,-15%,35µM*,?,?
CCCCCNC(=O)CNC(=O)c1ccc(-c2cnc3ccccc3c2)cc1,23%,·,-13%,?,?,·
COc1ccc(CCN2Cc3cc(NC(=O)c4ccc(OC)cc4)ccc3OC(C)C2=O)cc1 (stereo unspecified),-21%,i,-12%,89µM*,-28%,1%
CCOc1ccc(NC(=O)CCC2CCCN(S(=O)(=O)c3cccc(F)c3)C2)cc1 (stereo unspecified),-2%,·,-25%,35µM*,-22%,·
CNC(=O)c1cccc(-c2cnc(Nc3cccc(F)c3)c3c2CCO3)c1,158%[87.6 µM],22µM*,-20%[87.6 µM],?,?,-5%[70.6 µM]
O=C(NCC12CCC=C1N(Cc1ccccc1)C(=O)CC2)c1cccnc1 (stereo unspecified),-19%,i,4%,-27%,-25%,4%
CN1CCN(c2cc(=O)c3ccnc(-c4ccc(CO)cc4)c3o2)CC1,1%[87.6 µM],i,2%[87.6 µM],i,?,5%[70.6 µM]
Cc1ccc(-c2nnc3ccc(N4CCCC4)nn23)nc1,7%[87.6 µM],i,7%[87.6 µM],-18%[230 µM],?,6%[70.6 µM]
CCCn1cc(CNC(=O)c2ccc3c(c2)n(CC)c(=O)c2ccnn23)c(C)n1,17%,i,2%,79µM*,?,0%
O=C1c2cnc(-c3cccc(CO)c3)nc2OCCN1Cc1ccccc1,34%[87.6 µM],18µM*,4%[87.6 µM],?,?,-14%[70.6 µM]
C[C@@H]1C(=O)O[C@H]2[C@H]1CC[C@@]1(C)Cc3sc(NC(=O)CN(C)C)nc3[C@@H](C)[C@H]21,-84%[87.6 µM],3.2µM*,0%[87.6 µM],-9%[172 µM],-15%[174 µM],16µM*
O=C(NCC1CC1)C1CCCCN1Cc1ccc(-c2cccs2)cc1 (stereo unspecified),-25%,·,11%[12.5 µM],?,18µM*,·
Cc1ccccc1C(=O)N1CCC2(CC1)CN(c1ncccn1)CC2CO (stereo unspecified),-25%,i,1%,0%,-8%,5%
COCCNC(=O)Cc1c[nH]c2ncc(-c3ccccc3C)cc12,0%[87.6 µM],i,1%[87.6 µM],?,?,-24%[70.6 µM]
COCCOC1CCOC2(CCN(C(=O)CCCc3ccccc3)CC2)C1 (stereo unspecified),33%,28µM*,-1%[12.5 µM],?,-15%,-11%
O=C1CCCCCN1C1CCN(Cc2ccccc2)CC1,22%[87.6 µM],i,-15%[87.6 µM],-9%[172 µM],-24%[138 µM],-1%[70.6 µM]
CCN1CCN(CCNC(=O)C23CCCC=C2N(C2CCCC2)C(=O)CC3)CC1 (stereo unspecified),40%,i,0%,-14%,-14%,-8%
O=C(C1CC2(CCNCC2)CN1)N1CCCN(Cc2ccc(F)cc2)CC1 (stereo unspecified),-2%,i,5%,-16%,-15%,1%
